Results published in the supplement of paper PMC6658780.
Structures can show the parent of a compound that is named as a salt. ± gives the standard deviation of the averaged measurements.

Tests used:
[1] = system: Klebsiella pneumoniae NCTC-13439; assay: percent growth inhibition of drug alone vs DMSO control; higher = more growth inhibition; settings: antibiotic (0.125x MIC): none (0.1% DMSO)
[2] = system: Klebsiella pneumoniae NCTC-13439; assay: percent growth inhibition of drug + antibiotic vs DMSO control; higher = more growth inhibition
[3] = system: Klebsiella pneumoniae KPC-119; assay: percent growth inhibition of drug alone vs DMSO control; higher = more growth inhibition; settings: antibiotic (0.125x MIC): none (0.1% DMSO)
[4] = system: Klebsiella pneumoniae KPC-119; assay: percent growth inhibition of drug + antibiotic vs DMSO control; higher = more growth inhibition
[5] = antibiotic (0.125x MIC): ciprofloxacin, 7 µM
[6] = antibiotic (0.125x MIC): ciprofloxacin, 20 µM
[7] = antibiotic (0.125x MIC): tigecycline, 7 µM
[8] = antibiotic (0.125x MIC): colistin, 7 µM
[9] = antibiotic (0.125x MIC): colistin, 20 µM
[10] = antibiotic (0.125x MIC): tigecycline, 20 µM
[11] = antibiotic (0.125x MIC): gentamicin, 7 µM
[12] = antibiotic (0.125x MIC): gentamicin, 20 µM
[13] = antibiotic (0.125x MIC): meropenem, 20 µM

Compound: NC(=O)N/N=C/c1ccc([N+](=O)[O-])o1 [Nitrofural]
- percent growth inhibition of drug alone ([1]; 7 µM): -7.28 ± 2%
- percent growth inhibition of drug alone ([1]; 20 µM): 11.8 ± 8.7%
- percent growth inhibition [2, 5]: 10.1 ± 18%
- percent growth inhibition [2, 6]: 16.3 ± 2.7%

Compound: Cc1c(F)c(N2CCNC(C)C2)cc2c1c(=O)c(C(=O)O)cn2C1CC1 (stereo unspecified) [Grepafloxacin]
- percent growth inhibition of drug alone ([1]; 7 µM): 13 ± 6.5%
- percent growth inhibition of drug alone ([1]; 20 µM): 23.5 ± 9.9%
- percent growth inhibition [2, 5]: 18.9 ± 3.6%
- percent growth inhibition [2, 6]: 51.2 ± 18%
- percent growth inhibition [2, 7]: 7.09 ± 6.5%

Compound: CCCCCCCCNC(C)C(O)c1ccc(SC(C)C)cc1 (stereo unspecified) [Suloctidil]
- percent growth inhibition of drug alone ([3]; 7 µM): -1.6 ± 0.96%
- percent growth inhibition of drug alone ([3]; 20 µM): -1.21 ± 1.4%
- percent growth inhibition [4, 8]: 3.9 ± 5.4%
- percent growth inhibition [4, 9]: 94.63 ± 0.84%

Compound: O=C(OCC(O)CO)c1ccccc1Nc1ccnc2cc(Cl)ccc12 (stereo unspecified) [Glafenine hydrochloride]
- percent growth inhibition of drug alone ([1]; 7 µM): -9.8 ± 14%
- percent growth inhibition of drug alone ([1]; 20 µM): 3.73 ± 17%
- percent growth inhibition [2, 5]: 6.41 ± 16%
- percent growth inhibition [2, 6]: 5.01 ± 4.3%

Compound: COc1c(N2C[C@@H]3CCCN[C@@H]3C2)c(F)cc2c(=O)c(C(=O)O)cn(C3CC3)c12 [Moxifloxacin]
- percent growth inhibition of drug alone ([1]; 7 µM): 12.5 ± 0.24%
- percent growth inhibition [2, 5]: 25.8 ± 7.3%
- percent growth inhibition [2, 6]: 99.24 ± 0.54%
- percent growth inhibition [2, 7]: 14.4 ± 14%
- percent growth inhibition [2, 10]: 99.69 ± 0.6%

Compound: NCC[C@H](O)C(=O)N[C@@H]1C[C@H](N)[C@@H](O[C@H]2O[C@H](CN)[C@@H](O)[C@H](O)[C@H]2O)[C@H](O)[C@H]1O[C@H]1O[C@H](CO)[C@@H](O)[C@H](N)[C@H]1O [Amikacin hydrate]
- percent growth inhibition of drug alone ([3]; 7 µM): 3.37 ± 0.38%
- percent growth inhibition of drug alone ([3]; 20 µM): 39.8 ± 0.7%
- percent growth inhibition [4, 8]: 38.9 ± 2.6%
- percent growth inhibition [4, 9]: 92.29 ± 0.57%
- percent growth inhibition [4, 11]: 30.1 ± 9.4%
- percent growth inhibition [4, 12]: 99.83 ± 0.21%
- percent growth inhibition [4, 13]: 99.71 ± 0.1%

Compound: O=C1NCN(c2ccccc2)C12CCN(CCCC(c1ccc(F)cc1)c1ccc(F)cc1)CC2 [Fluspirilen]
- percent growth inhibition of drug alone ([3]; 7 µM): -0.668 ± 2.3%
- percent growth inhibition of drug alone ([3]; 20 µM): -1.04 ± 3.2%
- percent growth inhibition [4, 8]: 4.99 ± 4%
- percent growth inhibition [4, 9]: 96.4 ± 1.1%

Compound: COc1c(N2CCNC(C)C2)c(F)cc2c(=O)c(C(=O)O)cn(C3CC3)c12 (stereo unspecified) [Gatifloxacin]
- percent growth inhibition of drug alone ([1]; 7 µM): 12.5 ± 5.8%
- percent growth inhibition [2, 5]: 26.2 ± 8.2%
- percent growth inhibition [2, 6]: 96.7 ± 1.2%
- percent growth inhibition [2, 7]: 17.5 ± 19%

Compound: Nc1nc(/C(=C/CC(=O)O)C(=O)N[C@@H]2C(=O)N3C(C(=O)O)=CCS[C@H]23)cs1 [Ceftibuten]
- percent growth inhibition of drug alone ([3]; 7 µM): 38.6 ± 4.3%
- percent growth inhibition [4, 12]: 99.37 ± 0.26%
- percent growth inhibition [4, 13]: 94.5 ± 4.1%

Compound: CCN1CCN(c2cc3c(cc2F)c(=O)c(C(=O)O)cn3C2CC2)CC1 [Enrofloxacin]
- percent growth inhibition of drug alone ([1]; 7 µM): 3.46 ± 4.9%
- percent growth inhibition [2, 5]: 7.59 ± 7.8%
- percent growth inhibition [2, 6]: 73.1 ± 13%
- percent growth inhibition [2, 7]: 7.12 ± 1.8%
- percent growth inhibition [2, 10]: 69.6 ± 9.7%

Compound: CC1COc2c(N3CCN(C)CC3)c(F)cc3c(=O)c(C(=O)O)cn1c23 (stereo unspecified) [Ofloxacin]
- percent growth inhibition of drug alone ([3]; 7 µM): 47.1 ± 5%
- percent growth inhibition of drug alone ([3]; 20 µM): 97.47 ± 0.25%
- percent growth inhibition [4, 8]: 98.02 ± 0.8%
- percent growth inhibition [4, 9]: 97.8 ± 1.4%
- percent growth inhibition [4, 11]: 99.97 ± 0.11%
- percent growth inhibition [4, 12]: 99.953 ± 0.055%
- percent growth inhibition ([4]; antibiotic (0.125x MIC): meropenem, 7 µM): 96.7 ± 3.1%
- percent growth inhibition [4, 13]: 99.92 ± 0.12%

Compound: CN1CCN(c2c(F)cc3c(=O)c(C(=O)O)cn4c3c2SCC4)CC1 [Rufloxacin]
- percent growth inhibition of drug alone ([3]; 7 µM): 14.6 ± 2.5%
- percent growth inhibition of drug alone ([3]; 20 µM): 83.22 ± 0.72%
- percent growth inhibition [4, 8]: 96.6 ± 3.1%
- percent growth inhibition [4, 9]: 93.89 ± 0.36%

Compound: CC(=O)OCC(=O)[C@@]1(O)CC[C@H]2[C@@H]3CCC4=CC(=O)CC[C@]4(C)[C@@]3(F)[C@@H](O)C[C@@]21C [Fludrocortisone acetate]
- percent growth inhibition of drug alone ([3]; 7 µM): 1.64 ± 0.4%
- percent growth inhibition of drug alone ([3]; 20 µM): 3.28 ± 1.7%
- percent growth inhibition [4, 8]: 58.4 ± 10%
- percent growth inhibition [4, 9]: -6.61 ± 5%
